Measurements reported in PubChem BioAssay.

Columns and labels:
[1] = tested on: Human papillomavirus type 1a protein E7 (residues 44-93); test: small molecules binding HPV E7 44-93 – biochemical, small-molecule microarray, residues 44-93, 635 nm fluorescence, primary screen (AID 1108); settings: fluorescence 635 nm, higher = more signal;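 also: E7 fragment applied at 1 µg/mL in TBST for 1 h at 4 C; score combines spot fluorescence with its signal to noise ratio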
[2] = hepatitis C replication reporter changes, two-sided – Huh7 cells, luciferase reporter, HCV replication inhibitor project, primary screen (AID 1109); settings: Huh7 HCV replicon luciferase reporter, 48 h; higher = more signal;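 also: huh7 hepatoma cells harbouring a luciferase neomycin HCV replicon reporter; luciferase luminescence as measure of HCV replicon replication; test concentration not given here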
[3] = target: Left-right determination factor 2 (Homo sapiens) (UniProt O00292); test: small molecules binding LEFTY2 protein – biochemical, small-molecule microarray, 635 nm fluorescence scan, primary screen (AID 1110); settings: higher = more signal
[4] = target: Calmodulin-1 (Homo sapiens) (UniProt P0DP23); test: small molecules binding calmodulin-1 with EGTA – biochemical, small-molecule microarray, Cy5-labelled CALM1, profiling panel (AID 1111); settings: Cy5-CALM1 binding fluorescence, higher = more signal;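 also: labelled calmodulin applied in Tris saline Tween buffer holding calcium plus EGTA and DTT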
[5] = target: Calmodulin-1 (Homo sapiens) (UniProt P0DP23); test: small molecules binding Ca-loaded calmodulin-1 – biochemical, small-molecule microarray, Cy5-labelled CALM1, plus calcium, artefact control for SMM control-protein annotation, profiling panel (AID 1112); settings: Cy5-CALM1 binding fluorescence, higher = more signal;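 also: score merges spot fluorescence with signal to noise from triplicate slides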
[6] = probe aWnt5a binding to arrayed compounds – biochemical, biotinylated probe, 635/667 nm fluorescence, primary screen (AID 1113); settings: small-molecule microarray, higher = more signal;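 also: score merges 667 nm fluorescence intensity with signal-to-noise per printed feature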
[7] = probe aShh binding to arrayed compounds – biochemical, biotinylated probe, 635/667 nm fluorescence, primary screen (AID 1114); settings: small-molecule microarray, higher = more signal;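 also: probe is biotin-labelled aShh protein from a stem cell growth factor screen; measures binding of labelled protein to compounds printed on the slide; score merges feature fluorescence at 667 nm with signal-to-noise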
[8] = probe aNog binding to arrayed compounds – biochemical, biotinylated probe, 635/667 nm fluorescence, primary screen (AID 1115); settings: small-molecule microarray, higher = more signal;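 also: probe is biotinylated aNog protein used at 0.15 µg/mL for 1 h at 4 C; z-score combines 667 nm fluorescence of each spot with its signal to noise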
[9] = target: Torsin-1A-interacting protein 1 (Homo sapiens) (UniProt Q5JTV8); test: compound microarray binding of lysate hLAP1 – cell lysate, small-molecule microarray, COS7 lysate, 635/667 nm fluorescence, primary screen (AID 1116); settings: 635 nm fluorescence, higher = more signal
[10] = target: Alpha-bungarotoxin (Bungarus multicinctus) (UniProt P60615); test: compounds binding labelled alpha-BTX control protein – biochemical, small-molecule microarray, Alexa647 label, 635/667 nm fluorescence, artefact control for SMM control protein annotation, profiling panel (AID 1117); settings: alpha-BTX-A647 binding fluorescence, higher = more signal
Alpha-bungarotoxin (Bungarus multicinctus), sequence (P60615 whole entry, looked up): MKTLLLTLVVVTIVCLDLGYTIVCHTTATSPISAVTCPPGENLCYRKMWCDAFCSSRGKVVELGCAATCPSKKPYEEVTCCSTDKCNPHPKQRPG

Left-right determination factor 2 (Homo sapiens), sequence (O00292 whole entry, looked up): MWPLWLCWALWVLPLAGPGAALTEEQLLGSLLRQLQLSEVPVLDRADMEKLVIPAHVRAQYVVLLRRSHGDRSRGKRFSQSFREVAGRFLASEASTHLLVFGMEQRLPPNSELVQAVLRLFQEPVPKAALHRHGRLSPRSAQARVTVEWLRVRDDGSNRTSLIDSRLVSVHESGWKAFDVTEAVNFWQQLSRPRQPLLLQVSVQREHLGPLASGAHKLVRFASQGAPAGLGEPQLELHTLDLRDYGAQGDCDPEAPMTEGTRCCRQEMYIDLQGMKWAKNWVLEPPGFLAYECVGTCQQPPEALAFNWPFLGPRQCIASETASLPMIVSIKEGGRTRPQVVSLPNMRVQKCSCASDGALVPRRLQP
Torsin-1A-interacting protein 1 (Homo sapiens), sequence (Q5JTV8 whole entry, looked up): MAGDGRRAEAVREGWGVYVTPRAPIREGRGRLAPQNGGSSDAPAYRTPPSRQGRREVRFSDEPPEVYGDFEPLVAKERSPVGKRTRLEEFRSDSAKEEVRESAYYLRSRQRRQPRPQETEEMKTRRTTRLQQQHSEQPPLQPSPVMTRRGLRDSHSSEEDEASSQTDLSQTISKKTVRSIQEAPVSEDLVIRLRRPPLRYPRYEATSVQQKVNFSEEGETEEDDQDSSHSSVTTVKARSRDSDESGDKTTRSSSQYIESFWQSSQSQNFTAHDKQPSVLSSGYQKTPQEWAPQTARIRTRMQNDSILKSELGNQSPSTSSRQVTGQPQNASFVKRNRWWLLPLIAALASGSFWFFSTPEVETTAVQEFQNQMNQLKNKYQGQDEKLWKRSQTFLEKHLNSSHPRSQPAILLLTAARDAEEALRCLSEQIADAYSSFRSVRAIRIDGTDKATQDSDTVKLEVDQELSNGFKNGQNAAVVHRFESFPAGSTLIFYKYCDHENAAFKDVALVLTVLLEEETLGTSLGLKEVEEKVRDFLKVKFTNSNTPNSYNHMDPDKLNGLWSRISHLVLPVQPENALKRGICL

C=CCOC(=O)[C@@H]1[C@H]2C(=O)O[C@H](c3ccccc3)[C@H](c3ccccc3)N2[C@H](c2ccc(OCCOC(=O)[C@H]3C[C@H]4C(=O)N[C@@H](Cc5ccccc5)C(=O)N4[C@H]3c3cccc(OCCO)c3)cc2)[C@@]12C(=O)Nc1ccc(I)cc12
composite z-score [1]: 0.88
z-score [2]: -2.08
composite z-score [3]: 0.413
composite z-score [4]: -0.573
composite z-score [5]: -0.771
composite z-score [6]: -0.0161
composite z-score [7]: 0.116
composite z-score [8]: 0.749
composite z-score [9]: 1.29
composite z-score [10]: 1.03

O=C1C2C=CC(C(O)c3ccc(Br)cc3)N(Nc3ccccc3)C2C(=O)N1c1ccccc1 (stereo not given)
composite z-score [1]: 0.699
z-score [2]: 0.393
composite z-score [3]: -0.853
composite z-score [4]: 0.863
composite z-score [5]: 0.29
composite z-score [6]: 0.0151
composite z-score [7]: 0.389
composite z-score [8]: 1.26
composite z-score [9]: 0.661
composite z-score [10]: 1.2

COc1cc(NN2C(C(O)c3ccc(I)cc3)C=CC3C(=O)N(C)C(=O)C32)cc(OC)c1OC (stereo not given)
composite z-score [1]: 0.539
z-score [2]: -1.32
composite z-score [3]: -0.379
composite z-score [4]: 0.143
composite z-score [5]: 0.476
composite z-score [6]: 0.0077
composite z-score [7]: 0.289
composite z-score [8]: -0.0247
composite z-score [9]: 0.917
composite z-score [10]: -0.161

CCCCC(O)C1C=CC2C(=O)N(Cc3ccccc3)C(=O)C2N1n1cnnc1 (stereo not given)
composite z-score [1]: 1.13
z-score [2]: -1.09
composite z-score [3]: 0.23
composite z-score [4]: 0.0285
composite z-score [5]: -0.163
composite z-score [6]: -0.0087
composite z-score [7]: 0.13
composite z-score [8]: -0.0351
composite z-score [9]: 0.208
composite z-score [10]: 0.274

COCCCNC(=O)[C@@]1(Cc2ccccc2I)c2ccccc2C(=O)N(Cc2ccccc2Cl)[C@H]1c1ccc(CO)cc1
composite z-score [1]: 1.16
z-score [2]: -1.36
composite z-score [3]: 0.365
composite z-score [4]: 1.32
composite z-score [5]: 0.101
composite z-score [6]: 0.0101
composite z-score [7]: -0.154
composite z-score [8]: -0.364
composite z-score [9]: 0.164
composite z-score [10]: 0.752

O=C1c2ccccc2C(=O)C2CC([C@H]3Oc4ccccc4S(=O)(=O)N4CCC[C@@H]34)=CCC12 (stereo not given in full)
composite z-score [1]: -0.811
z-score [2]: -1.34
composite z-score [3]: 0.0197
composite z-score [4]: -0.488
composite z-score [5]: 0.184
composite z-score [6]: -0.124
composite z-score [7]: -0.0362
composite z-score [8]: -0.273
composite z-score [9]: 0.123
composite z-score [10]: 0.0404

C=CC[C@]1(C(=O)N2CCOCC2)N=C(c2ccc(OCCCO)cc2)O[C@H]1c1ccccc1CN=[N+]=[N-]
composite z-score [1]: 1.42
z-score [2]: -1.85
composite z-score [3]: 0.366
composite z-score [4]: 1.84
composite z-score [5]: 0.403
composite z-score [6]: 0.127
composite z-score [7]: 0.398
composite z-score [8]: 1.88
composite z-score [9]: 1.94
composite z-score [10]: 0.948

O=C1C[C@@](C(=O)NCc2ccccc2)(c2ccc([N+](=O)[O-])cc2)[C@@H](c2ccc(CO)cc2I)N1C1CCCCC1
composite z-score [1]: 1.14
z-score [2]: -2.36
composite z-score [3]: 0.597
composite z-score [4]: 0.261
composite z-score [5]: 0.315
composite z-score [6]: 0.0733
composite z-score [7]: 0.192
composite z-score [8]: -0.175
composite z-score [9]: 0.52
composite z-score [10]: 0.414
